# AI-2 QS mod: Vibrio harveyi AI-2 quorum sensing modulators, primary screen, JMH597 strain, luminescence/OD600 ratio. 300,000 compounds, 0.4% hits. activity change, % at 7.5 µM. AID 2094, 2009. Vibrio harveyi JMH597 AI-2 luminescence/OD600 ratio, 9 h; active compounds read low; strain lacks LuxN and CqsS sensors; 0 = neutral-control median; in the data active means activity change below about -75%, passing the limit was not always enough;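 further: luminescence divided by OD600 gain over 9 h not by final OD600 alone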
# PG9 binder: binders of HIV-1 gp120 antibody PG9, primary screen, biochemical, TR-FRET | HIV-1 gp120 / PG9 antibody interaction | TR-FRET gp120-PG9 antibody binding | inhibition, % at 6.7 µM | 360,000 compounds, 0.43% hits | AID 624416, 2012; in the data active means inhibition above about 8.5%
# SMARCA2 activ: SMARCA2 (BRM) function activators, primary screen, cell-based, luminescence, high throughput; activation, % at 9.1 µM; AID 652017, 2013; MG213 cells, MMTV-luciferase reporter, dexamethasone, overnight; 370,000 compounds, 1% hits; in the data active means activation above about 7.8%;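 further: 0% = vehicle wells and 100% = reference activator wells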
# HSF1 inh: HSF1 inhibitors in luciferase reporter cells, primary screen, cell-based, NIH3T3, luminescence; NIH3T3-HGL HSE-luciferase, MG132-induced, luminescence 8 h; active compounds read low; activity change, negative = inhibition, % at 7.5 µM (by protocol); 300,000 compounds, 0.77% hits; AID 2098, 2009;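 active means more than half of replicate wells show activity change below -50%, luminescence cut by over half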;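 further: luciferase reports HSF-1 transcriptional activity via heat shock element; 0% = median of DMSO wells and -100% = zero luminescence signal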
# FXN GAA850 act: FXN promoter activators, primary screen, cell-based, luciferase luminescence, HEK293 lucGAA850; HEK293 lucGAA850 FXN promoter luciferase reporter, 24 h; percent of 10 µM SAHA response; activation, % at 6 µM; 360,000 compounds, 0.56% hits; AID 540364, 2011;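 active means activation above the average of all compounds screened plus 3 SD, cutoff fixed separately per campaign, cut at about 7.5% in these data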;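 further: 0% = DMSO wells and 100% = 10 µM SAHA wells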
# HSP90 inh: HSP90 inhibitors, primary screen, cell lysate, luminescence; Rabbit reticulocyte lysate, luciferase refolding luminescence, 3 h; 290,000 compounds, 0.91% hits; inhibition, % at 5.6 µM; Heat shock protein HSP 90 (rabbit reticulocyte lysate; luciferase refolding);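 active means inhibition above the screen-wide mean plus 3 SD, computed separately per campaign, cut at about 16% in these data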;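 further: 0% = DMSO wells and 100% = 60 µM geldanamycin wells; inhibitors lower the luminescence because luciferase stays unfolded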
# GAA30 FXN cntr: GAA30 FXN promoter activators, confirmation, counter-screen for GAA850 frataxin promoter activator project, cell-based, luminescence, HEK293, lucGAA30, triplicate; HEK293 lucGAA30 FXN promoter luciferase, 24 h; DMSO = 0%, 5 µM ipriflavone = 100%; AID 588350, 2011; 1,900 compounds, 66% hits; activation, % at 6 µM; shares compounds with FXN GAA850 act;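 active means mean activation above the mean of solvent-only control wells plus 3 SD, cut at about 22% in these data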;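 further: counterscreen of GAA850 promoter hits where activity marks nonselective or luminescence artifacts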
# FXN GAA850 conf: FXN GAA850 promoter activators in reporter cells, confirmation, cell-based, luminescence, HEK293 lucGAA850, triplicate. activation, % at 6 µM. 1,900 compounds, 86% hits. HEK293 lucGAA850 FXN promoter luciferase reporter, 24 h; 100% = activation by SAHA. shares compounds with FXN GAA850 act;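 active means mean activation above a set limit taken from the primary screen, cut at about 8% in these data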;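 further: 0% = DMSO wells and 100% = 10 µM SAHA wells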
# * hit, by the source's call; . = not tested or not shown. A selection: hits, their analogues and other compounds. The true share with any hit is near 3.4%.
SMILES,AI-2 QS mod,PG9 binder,SMARCA2 activ,HSF1 inh,FXN GAA850 act,HSP90 inh,GAA30 FXN cntr,FXN GAA850 conf
CCN(CC)C(=O)CC[C@H]1CC[C@]2(CCCN(Cc3ccc(Br)cc3)C2)O1,.,.,0,.,.,.,.,.
Cc1ccc(/C=C/C(=O)N2CCN(S(=O)(=O)c3ccc(C)c(C)c3)CC2)o1,8,-1,1,33,7.6*,15,13,4
C=CCOC(=O)C1=C(C)NC(C)=C(C(=O)OCC=C)C1c1cn(-c2ccccc2)nc1-c1ccco1,11,-2,0,-13,13*,1,11,5
COc1ccc2c3c([nH]c2c1)[C@]1(NCC3)C(=O)N(C)c2ccc(Cl)cc21,.,.,0,.,.,.,.,.
COc1cc2c(c(Br)c1N)-c1cc(Br)c(N)cc1C2=O,.,-4,5,.,11*,.,91*,46*
Oc1ccccc1Nc1ccccn1,12,-4,-2,-6,1,-5,.,.
O=S(=O)(CC(CN1CCCCC1)N1CCCCC1)c1ccccc1 (stereo not drawn),17,-2,7,13,8.4*,2,76*,30*
O=C1/C(=C/c2cccs2)COc2ccccc21,21,0,2,7,6,-7,.,.
CCOC(=O)c1c(C)[nH]c(C(=O)OCC(=O)NCc2ccco2)c1C,.,-2,-3,.,-2,.,.,.
Cc1cccc(NC(=O)CSCC(=O)Nc2cc(C(F)(F)F)ccc2N2CCOCC2)c1,.,-1,-2,.,14*,.,-1,9.4*
C=CCOC(=O)N[C@@H](c1cccc(OC)c1)[C@@H](C)/C=C/CC(=O)O,.,.,-3,.,.,.,.,.
CCC(CC)c1nnc(NC(=O)CN2C(=O)C3C4C=CC(C4)C3C2=O)s1 (stereo not drawn),14,-1,-1,1,9.9*,4,14,7
Clc1nc2ccccc2cc1/C=N/Nc1nc2ccccc2[nH]1,12,2,5,-4,8.4*,4,128*,44*
Cc1ccc(S(=O)(=O)NCCC(=O)N2CCN(c3cccc(Cl)c3)CC2)cc1C,3,-3,1,1,11*,2,-5,1
CCC(=O)c1ccc(OCc2ccccc2)c(OC)c1,-9,0,1,33,7.8*,-6,101*,38*
Cc1ccc(-n2c(SC/C=C/c3ccccc3)nnc2-c2ccco2)cc1,.,.,-3,.,.,.,.,.
CC(C)c1ccc(NC(=O)N2CCc3ccccc3C2)cc1,14,-3,4,16,9.0*,-1,113*,32*
COC(=O)CC#C[C@H](C)[C@@H](NS(=O)(=O)c1ccc([N+](=O)[O-])cc1)C(C)(C)C,.,1,-5,.,.,.,.,.
CN(C)S(=O)(=O)c1cc(NC(=O)CSc2nn(-c3ccc(Cl)cc3)c(=S)s2)ccc1Cl,30,-2,-1,16,11*,-2,14,9.1*
CCOC(=O)C1CCN(S(=O)(=O)c2cccc(-c3csc(C)n3)c2)CC1,15,2,-1,1,8.4*,-1,6,3
Cc1cc(SC(C)C(=O)O)nc2ccccc12 (stereo not drawn),22,8,1,-1,0,0,.,.
COCCOC(=O)C1=C(C)NC(=O)NC1c1ccc(OC(=O)c2ccco2)c(OC)c1 (stereo not drawn),15,0,2,0,13*,-1,33*,10*
CN[C@H]1C[C@H]2c3[nH]c4c(-c5ccc6c(c5)OCO6)cccc4c3CCN2C(=O)[C@H]1[C@H](C)O,.,-2,4,.,.,.,.,.
Cc1n[nH]c(C)c1S(=O)(=O)NCCc1cccc(F)c1,.,.,-4,.,.,.,.,.
CC(C)c1ccc(NC(=O)NN2CCOCC2)cc1,4,0,2,10,8.0*,4,85*,33*
SMILES,AI-2 QS mod,PG9 binder,SMARCA2 activ,HSF1 inh,FXN GAA850 act,HSP90 inh,GAA30 FXN cntr,FXN GAA850 conf
CN(CCCOC(=O)c1cc2ccccc2o1)C1CN(Cc2cn(Cc3ccccc3Cl)nn2)S(=O)(=O)C1 (stereo not drawn),.,.,0,.,.,.,.,.
CC(=O)Nc1ccc(O)c(-c2nc3ccccc3s2)c1,10,2,3,3,4,-2,.,.
COc1ccc(OC)c2sc(N3CCN(c4ccccc4)CC3)nc12,14,2,4,7,8.8*,0,39*,17*
Cc1ccc2nc(NC(=O)COC(=O)c3ccc(Br)o3)sc2c1,.,1,1,.,9.4*,1,88*,28*
CN(C)c1ccc(Cc2cc3c(O)ccc(O)c3cc(Cc3ccc(N(C)C)cc3)c2=O)cc1,.,8,-5,39,14*,.,16,23*
CCCc1nnc2n1N=C(c1ccc(OC)c(OC)c1)CS2,18,1,5,-1,12*,0,35*,13*
CCN(CC)c1ccc(NC(=O)COC(=O)/C=C/c2nc3ccccc3s2)cc1,24,-3,1,2,4,-1,.,.
O=C(Cn1cnc2ccccc2c1=O)Nc1nnc(SCc2ccccc2)s1,-41,-1,-2,-3,0,-1,.,.
CCCCCCCCN1C(=O)[C@@H](CC(=O)N2CCCC2)C[C@@]2(C(=O)OC)C1=C[C@H](C(C)(C)C)O[C@@H]2C,.,0,-5,.,.,.,.,.
CCCC[C@H]1C2CC(OC(=O)Nc3cccc(Cl)c3)C(C2)[C@H]2CCCCN21 (stereo partly drawn),.,.,-3,.,.,.,.,.
Oc1ccccc1-c1nnc(COc2ccccc2)o1,-61,0,0,7,1,-3,.,.
